MCF10A rerep: inducers of DNA re-replication in MCF 10A breast cells; MCF 10A DNA re-replication, Hoechst nuclear intensity, 48 h; 350,000 compounds, 2.9% hits; AID 624296; Potency, µM (top dose mostly 46.1 µM), inactives show top-dose activity, positive = re-replication, most hits filed as activators; further: % of control where 0% means no effect; nearly all actives have a fitted effect of over 50% in size
KB-3-1 cytotox: KB-3-1 parental cell cytotoxicity; Potency, µM (doses to about 46.1 µM), actives largely listed as cytotoxic; KB-3-1 viability, CellTiter-Glo ATP luminescence, 72 h; AID 1347075; 400,000 compounds, 1.4% hits; further: on the % scale 0 is the no-effect control and ±100 the full control effect; nearly all actives have a fitted effect of over 60% in size
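Cytotoxicity in the drug-sensitive parental line KB-3-1 was scored as loss of CellTiter-Glo luminescence following 72 h incubation with compound. Values come from curve fitting of normalized concentration-response data.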
PINK1 modulator: modulators of PINK1 expression; PINK1 immunofluorescence, high-content cytometry, 24 h; Potency, µM (titrated, usually from 76.6 µM), without a hit: at the highest dose activation (PINK1 increase), hits mostly activators; 410,000 compounds, 0.2% hits; active means well fitted activation curve with a large enough effect; inconclusive means small, poorly fitted or top-dose-only effect; cell line not stated here; further: % of control where 0% means no effect; nearly all actives have a fitted effect of over 65% in size
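Cells are seeded, rested 12 hours, then given compound at five concentrations or DMSO for 24 hours. After fixation, blocking and antibody staining, PINK1 amount and mitochondrial localization are scored; CCCP serves as control.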
SW480 rerep: induces DNA re-replication in SW480 colon adenocarcinoma cells; SW480 DNA re-replication, Hoechst DNA content imaging, 48 h; Potency, µM (highest dose often 46.1 µM), inactives show at the highest dose re-replication activation, hits mostly activators; 340,000 compounds, 1.8% hits; further: % of control where 0% means no effect; nearly all actives have a fitted effect of over 55% in size
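Image-based read-out: total Hoechst fluorescence of nuclei (405 nm excitation, 500-530 nm emission), with hits raising the fraction of high-intensity nuclei. SW480 colon cells incubated 48 hr with compounds at 37 C.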
KB-V1 cytotox: KB-V1 MDR subline cytotoxicity | AID 1347076 | Potency, µM (highest dose often 46.1 µM), most hits filed as cytotoxic | KB-V1 MDR cells viability, CellTiter-Glo, 72 h | 400,000 compounds, 3.4% hits; further: on the % scale 0 is the no-effect control and ±100 the full control effect; nearly all actives have a fitted effect of over 60% in size
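KB-V1 cells (P-gp-expressing MDR subline of KB-3-1) in phenol-red-free DMEM with 10% FBS were exposed to library compounds over a concentration series for 72 h at 37 degrees C. Viability read by CellTiter-Glo luminescence; concentration-effect curves fitted after normalization.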
PTAP TSG101 blk: blocks PTAP/TSG101 interaction to inhibit HIV-1 budding | Q99816 | Fluorescence polarization, FITC-PTAP peptide / Tsg101 binding | 340,000 tested, under 10 active | Potency, µM (doses to about 115 µM), without a hit: at the top dose activity change, negative = inhibition, most hits filed as inhibitors | AID 493005; active means well fitted inhibition curve with a large enough effect in the main read-out, with a control signal flat, not every such curve was filed as active; inconclusive means small, poorly fitted or top-dose-only effect, or effect the other way, or a change in a side signal; inactive means no such curve, though single readings can be large or run the other way; further: % of control where 0% means no effect
Target sequence (Q99816 whole entry, looked up): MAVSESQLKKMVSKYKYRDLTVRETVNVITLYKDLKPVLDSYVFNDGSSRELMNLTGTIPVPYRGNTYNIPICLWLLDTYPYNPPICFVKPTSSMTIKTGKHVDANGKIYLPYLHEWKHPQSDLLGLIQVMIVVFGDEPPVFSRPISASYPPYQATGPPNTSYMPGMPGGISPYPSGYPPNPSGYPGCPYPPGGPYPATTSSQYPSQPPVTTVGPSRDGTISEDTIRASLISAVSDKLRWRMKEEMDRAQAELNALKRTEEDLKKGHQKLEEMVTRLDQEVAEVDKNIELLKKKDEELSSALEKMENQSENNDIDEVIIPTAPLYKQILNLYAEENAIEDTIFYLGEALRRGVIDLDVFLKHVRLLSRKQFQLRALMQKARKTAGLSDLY
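Fluorescence anisotropy tracks displacement of a FITC-tagged PTAP peptide (50 nM) from the Tsg101 binding domain (10 uM), following a 20 min room-temperature incubation at pH 7.5.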
Numbers without * were called inactive; i = inactive; ? = inconclusive; · = no result shown; [ ] = another dose, or the depositor's remark. In the library only some 6.8% were active in any assay of this set; here they are far more common. Unless noted, the call rests on the fitted dose curve; in most records, active means well fitted curve in the direction sought with a large enough effect; inconclusive means small, poorly fitted or top-dose-only effect, or another doubt; inactive means no such curve, though single readings can be large; an effect the other way counts as inactive or inconclusive. Potency means the concentration at half of the fitted maximal effect.

SMILES	MCF10A rerep	KB-3-1 cytotox	PINK1 modulator	SW480 rerep	KB-V1 cytotox	PTAP TSG101 blk
Cc1ccc(S(=O)(=O)N2CCN(C(=O)c3cc(C4CC4)nc4c3cnn4C(C)C)CC2)cc1	10.4%	?	0.0%	6.2%	i	2.4%
Cc1cc(C(=O)CCl)c(C)n1-c1cccc(S(=O)(=O)N2CCOCC2)c1	?	i	-1.7%	16.3%	16.4µM*	-0.2%
CC(C)N(C(=O)c1ccc2nc(-c3ccccc3)c(-c3ccccc3)nc2c1)C(C)C	?	?	14.4%	-2.3%	23.1µM*	-1.9%
COc1ccc(C(C)NC(=O)c2ccc(Cl)cc2)cc1OC (stereo not given)	-42.3%	i	3.3%	7.6%	20.6µM*	-0.1%
c1csc(CNc2nc(CN3CCCC(c4nc5ccccc5o4)C3)nc3ccccc23)c1 (stereo not given)	·	·	-0.9%	·	·	·
c1csc(Cn2c(-c3cccs3)nc3ccccc32)c1	25.7%	?	-4.8%[38.3 µM]	10.6%	20.6µM*	-4.1%
O=S1(=O)c2ccccc2N(Cc2ccccc2Cl)c2ccccc21	·	i	4.4%	·	i	·
N#Cc1cc2c(=O)n3ccccc3nc2n(Cc2ccco2)c1=NC(=O)c1ccco1	23.1µM*	i	4.5%	18.5%	i	-0.9%
COc1ccc(OCc2n(CC(=O)OC3CC(C)CCC3C(C)C)c3ccccc3[n+]2C)cc1 (stereo not given)	?	13µM*	-2.0%	26.4%	?	3.0%
CCN(C(=O)COc1cc(=O)n(CC)c2ccccc12)c1cccc(Cl)c1	9.7%	?	32.3%[38.3 µM]	0.4%	2.06µM*	-9.8%
Cc1ccc(NC(=O)C(=O)NCC(c2ccc3c(c2)OCO3)N2CCN(c3ccccc3)CC2)cc1 (stereo not given)	·	i	0.7%	·	i	·
Clc1ccc2oc(-c3ccccc3)cc(=NCCCN3CCOCC3)c2c1	8.0%	?	0.0%	5.4%	20.6µM*	-1.1%
COC1=CC(=O)c2ccccc2C1=O	18.4µM*	16.4µM*	20.4%	?	?	-3.1%
C[C@@H](NCCc1ccc(O)cc1)[C@@H](O)c1ccc(O)cc1	?	?	1.8%	-31.7%	i	4.6%
CCS(=O)(=O)N1CCC(C(=O)NCCc2ccc(C)cc2)CC1	28.1%	i	·	-2.3%	i	-6.9%
COc1cccc(-c2cc(=O)c3cc(NC(=O)c4ccccc4)ccc3[nH]2)c1	5.8µM*	1.64µM*	18.6%	2.91µM*	i	-0.4%
Cc1ccc(NC(=O)Nc2cn(C)c(=O)c3ccccc23)c(Cl)c1	·	i	7.0%	·	i	·
O=C(NC1CCCc2ccccc21)C1CCN(c2nnc(-n3cccc3)s2)CC1 (stereo not given)	16.4µM*	i	2.6%	-1.0%	?	2.5%
Cc1cc(-c2ccc(C)c(S(=O)(=O)Nc3cccc(C#N)c3)c2)on1	·	·	0.1%	·	·	·
CCOc1cc(N2CCOCC2)c(OCC)cc1NC(=O)COc1ncnc2ccccc12	6.6%	i	0.7%[38.3 µM]	-3.9%	16.4µM*	-5.1%
Nc1nc(Nc2cccc(Cl)c2)nc(NCc2ccco2)c1[N+](=O)[O-]	?	16.4µM*	-1.4%	?	?	-5.6%
CCCOc1c(OC)cccc1C1CC(=O)Nc2cc3c(cc21)OCCO3 (stereo not given)	5.8µM*	?	1.9%	?	?	-2.6%
CCOC(=O)Cc1cnc(NC(=O)CSc2nc3ncnc(N)c3[nH]2)s1	0.651µM*	i	17.2%	?	?	-1.2%
O=C(Nc1nnc(-c2ccco2)o1)c1ccc([N+](=O)[O-])s1	20.6µM*	?	1.9%	?	?	-4.5%
O=[N+]([O-])c1ccc(O/N=[N+](\[O-])N2CCCCC2)c([N+](=O)[O-])c1	·	·	-1.1%	·	·	·
SMILES	MCF10A rerep	KB-3-1 cytotox	PINK1 modulator	SW480 rerep	KB-V1 cytotox	PTAP TSG101 blk
CCOC(=O)C1=C(C)N(C)C(=S)NC1c1ccccc1 (stereo not given)	16.8%	i	0.9%	-2.4%	i	-0.1%
COC(=O)C1CCCCN1Cc1ccc2c(c1)CN(C(=O)c1ccc(F)cc1)CCO2 (stereo not given)	·	·	1.5%	·	·	·
Cc1ccc(N(CCCCN2C(=O)c3ccccc3C2=O)C(=O)c2cccc([N+](=O)[O-])c2)cc1	20.0%	i	-0.6%[38.3 µM]	9.3%	18.4µM*	-1.6%
COc1cccc(CSc2nc3n(n2)C(CC(C)C)C(C(=O)Nc2ccccc2OC)=C(C)N3)c1 (stereo not given)	·	i	20.2%	·	i	·
CCCCC[C@@H](/C=C/C1C(=O)C=C[C@H]1C/C=C\CCCC(=O)OC)OC(C)=O (stereo not given in full)	18.4µM*	?	-2.2%	-21.9%[9.22 µM]	?	-14.3%
Cc1ccc(S(=O)(=O)c2c(C)cc(C)nc2Cl)cc1	0.8%	i	2.3%	-5.2%	13µM*	-0.7%
CC1=C(C(=O)N2CCCCC2)C(c2cccc(Cl)c2)n2c(nc3ccccc32)N1 (stereo not given)	·	i	2.4%	·	i	·
CC(=O)NCCNC(=O)C1Cc2c(-c3cccc(NC(C)=O)c3)ccnc2O1 (stereo not given)	·	i	1.7%	·	i	·
C/C(=N\NC(=O)c1ccc(O)cc1)c1ccc(N2CCOCC2)cc1	3.7%	i	-0.5%	-6.1%	i	0.2%
O=C(/C=C/c1ccncc1)c1ccc(NC(=O)c2ccccc2F)cc1	3.66µM*	?	-0.8%	4.11µM*	?	-6.4%
c1ccc(-c2noc(-c3ccncc3)n2)nc1	-18.4%	?	·	1.8%	i	-8.1%
O=C(Cn1c(=O)c2cccn2c2cccnc21)NCc1cccc(F)c1	·	·	0.0%	·	·	·
COC(=O)c1ccc(NC(=O)N2CCc3c([nH]c4ccccc34)C2c2ccc(C)cc2)cc1 (stereo not given)	·	·	0.3%	·	·	·
COc1ccc(CCNCc2ccc(-c3ccccc3)cc2)cc1OC	23.1µM*	i	8.3%	?	?	-2.3%
c1ccc(OCCSc2nc3ccccc3[nH]2)cc1	-3.1%	i	0.3%	-1.9%	i	-3.8%
Cc1nc(-n2nc(C)c(CCC(C)C)c2C)sc1C(=O)Nc1ccc(Cl)cc1	·	i	2.4%	·	i	·
CCSc1nsc(NC(=O)Nc2ccccc2F)n1	?	?	?	-3.2%	16.4µM*	-0.1%
CN1C(=O)c2ccccc2Sc2ccc(NC(=O)NCc3cccc(Cl)c3)cc21	·	i	4.3%	·	i	·
Cc1ccc(Cl)cc1Nc1nc(-c2sc(NC(=O)c3ccco3)nc2C)cs1	20.6µM*	20.6µM*	6.8%	8.8%	?	0.0%
Cc1cccc(NC(=O)c2ccc3[nH]c(C)cc(=O)c3c2)c1	·	i	0.1%	·	i	·

Source: PubChem (National Center for Advancing Translational Sciences (NCATS))
